{
  "source": "the OligoGym collection",
  "data": [
    {"target": "TEAD3", "assay": "pooled miR-30 sensor sort-seq; sequence = guide strand", "conditions": "shRNA", "values": [
      {"sequence": "TATGCAAACAGTGAGGACCTTC", "sensor-assay potency score (higher = more potent)": -0.217},
      {"sequence": "TCTGACAGGATGATCTTCCGCC", "sensor-assay potency score (higher = more potent)": 0.971},
      {"sequence": "TTCTCTACCACCTGTTTGCCAA", "sensor-assay potency score (higher = more potent)": -0.68},
      {"sequence": "TTTCTCGTCCGAGTCTTCCCCG", "sensor-assay potency score (higher = more potent)": -0.491},
      {"sequence": "TTGTTCTGCAGGACACTGGCAG", "sensor-assay potency score (higher = more potent)": -0.245},
      {"sequence": "TACTCCCGCACCTTCTTCCGAG", "sensor-assay potency score (higher = more potent)": -0.896},
      {"sequence": "TTGAGGTCGGCCCAGAACTTGA", "sensor-assay potency score (higher = more potent)": -1.66},
      {"sequence": "TTTGCCAAAGGAGCACACCTTG", "sensor-assay potency score (higher = more potent)": -1.16},
      {"sequence": "TATAGCGTGCAATCAACTCATT", "sensor-assay potency score (higher = more potent)": -1.09},
      {"sequence": "TTCTCGTCCGAGTCTTCCCCGT", "sensor-assay potency score (higher = more potent)": -0.997}
    ]},
    {"target": "TECPR1", "assay": "pooled miR-30 sensor sort-seq; sequence = guide strand", "conditions": "shRNA", "values": [
      {"sequence": "TTCCACTTCTTGTCTTTCGTGT", "sensor-assay potency score (higher = more potent)": 0.613},
      {"sequence": "TATGAGGCAGGGAAGTCGCTGG", "sensor-assay potency score (higher = more potent)": -0.217},
      {"sequence": "TTGGTCTCGTTCAGCACTGGGA", "sensor-assay potency score (higher = more potent)": -0.998},
      {"sequence": "TTCCACGGTATCTTCTGCGGTC", "sensor-assay potency score (higher = more potent)": -0.344},
      {"sequence": "TAGATGTTACTGGTGCTGCTGG", "sensor-assay potency score (higher = more potent)": -0.642},
      {"sequence": "TTGTCTTTCGTGTAGGTGGCGG", "sensor-assay potency score (higher = more potent)": -0.464},
      {"sequence": "TTGTTGGACACGTGCTCCCAGC", "sensor-assay potency score (higher = more potent)": -1.68},
      {"sequence": "TGTGGTACCAGCAGTCACCGGC", "sensor-assay potency score (higher = more potent)": 0.193},
      {"sequence": "TCACCAACCATCTCAATCCAAC", "sensor-assay potency score (higher = more potent)": -1.66},
      {"sequence": "TTGAGGTCAATATTGGTCCAGG", "sensor-assay potency score (higher = more potent)": -0.869},
      {"sequence": "TTCTTGTCTTTCGTGTAGGTGG", "sensor-assay potency score (higher = more potent)": -0.581}
    ]},
    {"target": "TEF", "assay": "pooled miR-30 sensor sort-seq; sequence = guide strand", "conditions": "shRNA", "values": [
      {"sequence": "TTGGTGACTCTAGACTAGGTGT", "sensor-assay potency score (higher = more potent)": 0.324},
      {"sequence": "TTGCGTCTTGTCCAGTACTTTT", "sensor-assay potency score (higher = more potent)": -1.72},
      {"sequence": "TATGGGATGGTCTTGTCCCAGA", "sensor-assay potency score (higher = more potent)": -1.26},
      {"sequence": "TAGACTAGGTGTCTTGCCCTGC", "sensor-assay potency score (higher = more potent)": -0.327},
      {"sequence": "TTGTCCAGTACTTTTCATCCTT", "sensor-assay potency score (higher = more potent)": 0.089},
      {"sequence": "TTCTTCTTGCGTCTTGTCCAGT", "sensor-assay potency score (higher = more potent)": -0.866},
      {"sequence": "TCATCCTTCTGCTCGTCGGGGA", "sensor-assay potency score (higher = more potent)": 0.16},
      {"sequence": "TTTAGCTGCCACGTTGTTCTTC", "sensor-assay potency score (higher = more potent)": -0.221},
      {"sequence": "TAGCTCTGCTACAGGCAGCAGC", "sensor-assay potency score (higher = more potent)": -0.912},
      {"sequence": "TACTTGGACACGATGGTCTTGC", "sensor-assay potency score (higher = more potent)": -0.169}
    ]},
    {"target": "TELO2", "assay": "pooled miR-30 sensor sort-seq; sequence = guide strand", "conditions": "shRNA", "values": [
      {"sequence": "TTCTTGTTCTTCACCACCAGGT", "sensor-assay potency score (higher = more potent)": -0.407},
      {"sequence": "TTCTGGGTCATCACAAACTGGG", "sensor-assay potency score (higher = more potent)": -0.844},
      {"sequence": "TTTCTCAGCCACGTCCGCCAGC", "sensor-assay potency score (higher = more potent)": -1.03},
      {"sequence": "TGTAAGAACAGAAGCTTCTGGG", "sensor-assay potency score (higher = more potent)": 0.738},
      {"sequence": "TTGCCCAGCAGCGTCTCCCGGA", "sensor-assay potency score (higher = more potent)": -1.12},
      {"sequence": "AAACTCATCATCGCTGTCCAGG", "sensor-assay potency score (higher = more potent)": -1.32},
      {"sequence": "TAGGCATCGATGTGGAAGCGAA", "sensor-assay potency score (higher = more potent)": -1.36},
      {"sequence": "TAGTTGAGGGCATAGAACTGTG", "sensor-assay potency score (higher = more potent)": -0.752},
      {"sequence": "TTGGAGAGAGTCCACAACCGCC", "sensor-assay potency score (higher = more potent)": -1.23}
    ]}
  ]
}
